Data reported in PubChem BioAssay (Tox21).
Inconclusive results are not listed. Calls of active or inactive are those of the source. Calls follow the shape of the dose curve; as a rule, active = well fitted cell-killing curve with a large enough effect in the repeat runs; inconclusive = weak or mixed curves, or effect the other way; inactive = flat fitted curve, though single readings scatter.

experiment: qHTS RealTime-Glo MT Cell Viability Assay in HepG2 cells - 0 hour (AID 1224889); details: RealTime-Glo luminescence; series mostly up to 76.8 µM; activity change, negative = cytotoxicity: at the top concentration; also: nearly all actives have a fitted effect of over 50% in size
Text: U.S. Tox21 Program National Center for Advancing Translational Sciences [NCATS] NIH Chemical Genomics Center [NCGC] U.S. Environmental Protection Agency [EPA] National Institutes of Environmental Health Sciences [NIEHS] National Toxicology Program [NTP] U.S. Food and Drug Administration [FDA] Tox21 Assay Overview: Measure of cell viability is critical in the cell-base assay. Analysis of cell viability is necessary for the characterization of cell responses to cytotoxic drugs and environmental stress. A RealTime-Glo MT Cell Viability Assay to monitor cell viability in real time of continues cell culture during 40 hours of compound treatment was used to screen Tox21 10K library compounds in HepG2 cells. The RealTime-Glo MT Cell Viability Assay is a nonlytic, homogeneous, bioluminescent method to measure cell viability in real time using a simple, plate-based method. The assay involves adding NanoLuc luciferase and a cell-permeant prosubstrate to cells in culture. Viable cells reduce the proprietary prosubstrate to generate a substrate for NanoLuc luciferase. This substrate diffuses from cells into the surrounding culture medium, where it is rapidly used by the NanoLuc Enzyme to produce a luminescent signal. The signal correlates with the number of viable cells, making the assay well suited for cytotoxicity studies.
Tox21 Assay Protocol Summary: The mixture of HepG2 cell suspension and reagents were dispensed at 600cells/6 ul/well in 1536-well tissue culture treated black solid bottom plates using a Multidrop dispenser. After the assay plates were incubated at a 37 C/5% CO2 incubator for 5 hours, 23 nL of compounds dissolved in DMSO, positive and negative controls was transferred to the assay plate by a pintool work station. The plates were incubated at 37 C for 40 hours. The luminescence intensity were measured at 0h, 8h, 16h, 24h, 32h and 40h time points using ViewLux plate reader during compound treatment.
% is scaled to controls: 0 for no effect and ±100 for the full control effect.

Compound | activity change, negative = cytotoxicity
CCCC(=O)CC | -5.99% (inactive)
CCC(C)SSC(C)CC (stereo not given) | 2.07% (inactive)
N=C(N)S(=O)O | -3.28% (inactive)
Cc1nnc(C(=O)NC(C)(C)c2nc(C(=O)NCc3ccc(F)cc3)c(O)c(=O)n2C)o1 | -4.41% [at 35.3 µM] (inactive)
CC1(C)CC(N)CC(C)(C)N1 | 16.4% (inactive)
CCCOc1ccc(C(=O)OCCN(CC)CC)cc1N | 4.21% [at 35.3 µM] (inactive)
O=C(O)Cc1ccccc1Oc1ccc(Cl)cc1Cl | -7.32% [at 35.3 µM] (inactive)
CCCC(C)C(O)CC (stereo not given) | 5.08% (inactive)
CC1=C(O)C(=O)CO1 | 1.48% (inactive)
CCCCCCCCCCCCCCCC(=O)OC | -16.3% [at 15.8 µM] (inactive)
CC(C)(C)OC=O | 0.949% (inactive)
CC(C)(C)OC(=O)c1ccccc1C(=O)O | 3.86% (inactive)
O=P(O)(O)C(O)(Cc1cccnc1)P(=O)(O)O | 3.94% [at 35.3 µM] (inactive)
c1coc(Cn2cccc2)c1 | 1.86% (inactive)
C=CC(=O)OCCOCCOCC | 3.26% (inactive)
C[C@@H]1NC(=O)[C@@H](N)CNC(=O)[C@H](C2CCNC(N)=N2)NC(=O)/C(=C/NC(N)=O)NC(=O)[C@H](CNC(=O)C[C@@H](N)CCCN)NC1=O (stereo not given in full) | 5.25% [at 0.29 µM] (inactive)
C=C(C)C(=O)OCCCC | -1.13% (inactive)
COC(=O)c1ccccc1Cl | 5.18% (inactive)
C=CC(=O)OCC[N+](C)(C)C | 2.23% (inactive)
CCCCCCCCCCCC(C)=O | -1.05% (inactive)

Compound | activity change, negative = cytotoxicity
CC(C)(C)C(=O)CCc1ccc(Cl)cc1 | -4.69% (inactive)
C/C=C/C(=O)CCCC | -12.5% (inactive)
CCO[Si](CC(C)C)(OCC)OCC | 9.96% (inactive)
CC(C)C(=O)Nc1cccc(C2CN3CCSC3=N2)c1 (stereo not given) | 4.87% [at 35.3 µM] (inactive)
CCOC(=O)c1ccc(N(C)C)cc1 | -6.38% (inactive)
CCCCCCCCCCCCCC(=O)OCC | 8.93% (inactive)
CCCCOCCCC | -1.48% (inactive)
CC(CC(=O)Cl)CC(C)(C)C (stereo not given) | -13.6% (inactive)
Clc1ccc2c(c1)Nc1ccccc1S2 | -1.42% [at 35.3 µM] (inactive)
CC[C@@]1(c2ccccc2)NC(=O)N(C)C1=O | 14% [at 35.3 µM] (inactive)
CC(=O)O[C@@H]1CC2C3CCc4cc(OC(=O)c5ccccc5)ccc4C3CCC2(C)[C@H]1OC(C)=O (stereo not given in full) | -3.16% [at 35.3 µM] (inactive)
CC1(C)C(=O)C(C)(C)C1=O | 1.02% (inactive)
CC1(C)S[C@@H]2[C@H](NC(=O)Cc3ccccc3)C(=O)N2[C@H]1C(=O)O (tested in a mixture with another compound) | 0.405% [at 35.3 µM] (inactive)
CCCCCCCCCCCCCCCC/C=C/C1CC(=O)OC1=O (stereo not given) | 1.78% [at 35.3 µM] (inactive)
CC(=O)Oc1ccc(C(C)=O)cc1 | -3.76% (inactive)
C[C@@H](CN1CC(=O)NC(=O)C1)N1CC(=O)NC(=O)C1 | 10.7% [at 35.3 µM] (inactive)
Cc1cccc(N)n1 | 3.17% (inactive)
CCCCNCC | 6.13% (inactive)
CN(C)c1ccncc1 | 6% (inactive)
NC(=O)CC[C@@H](N)C(=O)O | 0.892% [at 35.3 µM] (inactive)
